Test results taken from PubChem BioAssay (Tox21).
Results filed as inconclusive are left out. Active and inactive are the calls of the source. Unless noted, the call rests on the fitted dose curve.

Key:
[1] = Nuclear factor erythroid 2-related factor 2/antioxidant responsive element (Nrf2/ARE) small molecule agonists: luciferase reporter gene qHTS assay in human keratinocytes (AID 1919969); further: nearly all actives have a fitted effect of over 35% in size; further: potency means the concentration at half of the fitted maximal effect
[2] = target: Gonadotropin-releasing hormone receptor (Homo sapiens) (UniProt P30968); assay: Human gonadotropin-releasing hormone receptor (GnRHR) small molecule agonists, calcium flux assay in GnRHR-HEK293 cells (AID 1920063); further: nearly all actives have a fitted effect of over 35% in size; further: potency means the concentration at half of the fitted maximal effect
Chain of Gonadotropin-releasing hormone receptor (Homo sapiens) (P30968 whole entry, looked up): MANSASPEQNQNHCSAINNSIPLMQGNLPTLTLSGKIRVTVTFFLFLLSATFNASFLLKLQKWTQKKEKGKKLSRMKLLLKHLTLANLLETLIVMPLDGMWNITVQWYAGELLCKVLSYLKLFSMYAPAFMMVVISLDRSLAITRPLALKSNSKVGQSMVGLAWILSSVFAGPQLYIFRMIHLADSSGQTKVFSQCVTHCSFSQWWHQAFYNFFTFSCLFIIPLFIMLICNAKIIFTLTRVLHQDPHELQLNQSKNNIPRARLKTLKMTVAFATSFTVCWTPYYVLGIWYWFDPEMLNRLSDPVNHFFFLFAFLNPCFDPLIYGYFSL
Outline: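 Compounds dissolved in DMSO are pin-transferred onto dye-loaded GnRHR-HEK293 cells, which were seeded 18 h before at 37 C/5% CO2. Calcium signal is read as fluorescence intensity at 1 s intervals for 3 min.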

[3] = target: KiSS-1 receptor (Homo sapiens) (UniProt Q969F8); assay: Human kisspeptin (KISS1R) small molecule agonists, calcium flux assay in KISS1R-HEK293 cells (AID 1920064; active means well fitted activation curve with a large enough effect in the repeat runs)
Chain of KiSS-1 receptor (Homo sapiens) (Q969F8 whole entry, looked up): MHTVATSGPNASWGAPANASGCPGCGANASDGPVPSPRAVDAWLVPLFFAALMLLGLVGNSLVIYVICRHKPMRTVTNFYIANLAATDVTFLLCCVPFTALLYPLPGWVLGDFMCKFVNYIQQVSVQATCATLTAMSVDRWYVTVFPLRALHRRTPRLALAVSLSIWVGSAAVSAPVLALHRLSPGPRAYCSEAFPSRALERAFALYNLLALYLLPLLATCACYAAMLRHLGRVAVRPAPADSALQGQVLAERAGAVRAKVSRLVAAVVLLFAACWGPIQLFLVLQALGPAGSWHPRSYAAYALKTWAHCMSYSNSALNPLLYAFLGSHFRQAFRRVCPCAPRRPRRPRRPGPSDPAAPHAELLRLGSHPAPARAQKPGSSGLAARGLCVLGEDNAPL
Outline: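 Cell line: HEK293, stable human KISS1R. Dye loading 1 h at 37 C after 18 h culture. Read: kinetic fluorescence, 480/540 nm, 3 min at 1 s intervals.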

[4] = G protein-coupled receptor (GPCR) small molecule agonists, calcium flux assay: HEK293 wild type cell line counter screen (AID 1920065); further: potency means the concentration at half of the fitted maximal effect
Outline: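 Tox21 10K compounds, 15 concentrations each in triplicate, pin-transferred in DMSO onto dye-loaded cells; kinetic read at 480/540 nm for 3 min, 1 s intervals.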

[5] = p53 small molecule agonists, cell-based qHTS assay with human liver microsomes (AID 1963577);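 further: p53 response element beta-lactamase reporter cells with liver microsomes plus NADPH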
Outline: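 With metabolic activation: human liver microsomes (0.5 mg/mL final) plus NADPH (0.5 mg/mL final) added alongside compounds to p53RE-bla cells; 16 h 37 C exposure; beta-lactamase read by LiveBLAzer fluorescence.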

[6] = p53 small molecule agonists, cell-based qHTS assay with rat liver microsomes (AID 1963578)
Outline: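 Metabolic activation by rat liver microsomes and NADPH, each 0.5 mg/mL final, added right after compounds to p53RE-bla reporter cells (4,000/well, plated 5 h earlier). 16 h at 37 C, then LiveBLAzer substrate for 2 h at room temperature in the dark; fluorescence read-out.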

[7] = p53 small molecule agonists, cell-based qHTS assay with human liver microsomes: qHTS cell viability counter screen (AID 1963579); further: nearly all actives have a fitted effect of over 45% in size
Outline: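 Metabolic activation used human liver microsomes and NADPH, both 0.5 mg/mL final, over 16 hours at 37 C on p53RE-bla cells (4,000/well). Cytotoxicity measured by CellTiter-Glo luminescence, 30 min at room temperature.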

[8] = p53 small molecule agonists, cell-based qHTS assay: qHTS cell viability counter screen (AID 1963581); further: nearly all actives have a fitted effect of over 45% in size
Outline: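 ATP content measured by luminescence in HCT-116 p53RE-bla cells treated 16 h at 37 C, same wells as the reporter screen.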

[9] = target: 5-hydroxytryptamine receptor 2A (Homo sapiens) (UniProt P28223); assay: 5-hydroxytryptamine receptor 2A (HTR2A) small molecule agonists, cell-based qHTS assay (AID 1963587); further: nearly all actives have a fitted effect of over 30% in size; further: potency means the concentration at half of the fitted maximal effect
Chain of 5-hydroxytryptamine receptor 2A (Homo sapiens) (P28223 whole entry, looked up): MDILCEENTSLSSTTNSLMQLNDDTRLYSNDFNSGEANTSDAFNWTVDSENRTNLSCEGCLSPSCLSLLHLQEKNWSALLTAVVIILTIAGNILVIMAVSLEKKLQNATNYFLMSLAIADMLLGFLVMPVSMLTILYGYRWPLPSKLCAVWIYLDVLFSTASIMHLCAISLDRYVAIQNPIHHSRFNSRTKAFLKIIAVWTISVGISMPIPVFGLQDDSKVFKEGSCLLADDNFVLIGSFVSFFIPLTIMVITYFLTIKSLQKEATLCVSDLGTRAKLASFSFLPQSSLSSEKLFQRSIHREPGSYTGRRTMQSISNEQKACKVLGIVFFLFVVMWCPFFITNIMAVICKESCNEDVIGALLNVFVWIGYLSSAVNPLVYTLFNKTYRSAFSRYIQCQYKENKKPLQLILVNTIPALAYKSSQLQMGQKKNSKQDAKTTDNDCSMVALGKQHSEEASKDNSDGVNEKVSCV
Outline: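 Kinetic calcium-flux fluorescence (2 min, 1 sec intervals) after compound addition in agonist mode. HTR2A-CHO cells were cultured 18 h, then dye-loaded 1 h at 37 C.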

[10] = target: Muscarinic acetylcholine receptor M1 (Homo sapiens) (UniProt P11229); assay: Cholinergic receptor muscarinic 1 (CHRM1) small molecule antagonists, cell-based qHTS assay (AID 1963588); further: nearly all actives have a fitted effect of over 40% in size; further: potency means the concentration at half of the fitted maximal effect
Chain of Muscarinic acetylcholine receptor M1 (Homo sapiens) (P11229 whole entry, looked up): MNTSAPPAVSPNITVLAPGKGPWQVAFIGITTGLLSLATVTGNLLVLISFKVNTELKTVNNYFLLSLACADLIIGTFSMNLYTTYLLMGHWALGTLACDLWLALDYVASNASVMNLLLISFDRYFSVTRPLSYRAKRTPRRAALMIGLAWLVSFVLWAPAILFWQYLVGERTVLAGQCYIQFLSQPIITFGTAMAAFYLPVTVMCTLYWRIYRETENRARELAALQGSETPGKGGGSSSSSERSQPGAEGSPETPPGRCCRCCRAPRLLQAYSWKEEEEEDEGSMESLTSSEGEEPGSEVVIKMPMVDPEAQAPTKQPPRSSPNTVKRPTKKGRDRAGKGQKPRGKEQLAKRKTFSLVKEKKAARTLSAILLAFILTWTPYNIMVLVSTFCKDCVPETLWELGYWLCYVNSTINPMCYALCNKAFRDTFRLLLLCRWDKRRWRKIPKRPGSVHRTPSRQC
Outline: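 Compounds were tested at 15 concentrations in three independent runs. Dye-loaded CHRM1-CHO cells were exposed 5 min at room temperature before stimulation by acetylcholine added at 50nM. Intracellular calcium was read kinetically on FDSS for 3 min.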

[11] = target: Muscarinic acetylcholine receptor M1 (Homo sapiens) (UniProt P11229); assay: Cholinergic receptor muscarinic 1 (CHRM1) small molecule agonists, cell-based qHTS assay (AID 1963589); further: nearly all actives have a fitted effect of over 35% in size
Outline: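 Homogeneous fluorescence calcium flux, agonist mode. Human M1-expressing CHO cells; compound dosed at 15 concentrations, three independent runs; signal sampled every 1 sec.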

[12] = target: D(2) dopamine receptor (Homo sapiens) (UniProt P14416); assay: Dopamine D2 receptor (DRD2) small molecule agonists, cell-based qHTS assay (AID 1963594); further: nearly all actives have a fitted effect of over 35% in size
Chain of D(2) dopamine receptor (Homo sapiens) (P14416 whole entry, looked up): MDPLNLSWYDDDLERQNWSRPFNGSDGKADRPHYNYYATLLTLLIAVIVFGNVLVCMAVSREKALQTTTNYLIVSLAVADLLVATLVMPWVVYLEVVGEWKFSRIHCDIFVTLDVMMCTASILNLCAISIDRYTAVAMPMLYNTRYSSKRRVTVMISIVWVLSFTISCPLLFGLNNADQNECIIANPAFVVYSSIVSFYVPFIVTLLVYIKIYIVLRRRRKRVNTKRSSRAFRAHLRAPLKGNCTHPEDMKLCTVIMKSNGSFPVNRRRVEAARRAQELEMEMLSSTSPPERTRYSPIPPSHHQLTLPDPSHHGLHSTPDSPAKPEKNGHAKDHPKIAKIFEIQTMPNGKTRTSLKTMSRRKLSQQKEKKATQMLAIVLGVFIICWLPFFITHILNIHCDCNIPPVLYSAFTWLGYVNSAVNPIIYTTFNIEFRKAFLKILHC
Outline: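 cAMP accumulation in DRD2-HEK293 cells measured by HTRF after 1 h detection; compounds added 10 min before NKH477 (200nM […]) forskolin-analogue stimulation, 30 min at room temperature, with Ro20-1724 present at 0.1 mM final.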

[13] = target: D(2) dopamine receptor (Homo sapiens) (UniProt P14416); assay: Dopamine D2 receptor (DRD2) small molecule antagonists, cell-based qHTS assay (AID 1963595; active means well fitted inhibition curve with a large enough effect in the signal ratio in the repeat runs, with a control signal flat; the % refers to the signal ratio)
Outline: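 Human DRD2 antagonist qHTS measuring cAMP by HTRF. The cells are exposed to compound for 10 min, then to NKH477 (200 nM) and quinpirole (12 nM) for 30 min at RT, with Ro20-1724 (0.1 mM) present throughout.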

[14] = p53 small molecule agonists, cell-based qHTS assay with rat liver microsomes: qHTS cell viability counter screen (AID 1963580); further: nearly all actives have a fitted effect of over 45% in size
Outline: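 Rat liver microsome (0.5 mg/mL final) and NADPH (0.5 mg/mL final) co-incubation with compounds for 16 h at 37 C on HCT-116 p53RE-bla cells; cytotoxicity taken from intracellular ATP luminescence.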

[15] = p53 small molecule agonists, cell-based qHTS assay (AID 1963582; active means well fitted activation curve with a large enough effect in the signal ratio in the repeat runs, not every such curve was filed as active; the % refers to the signal ratio; further: potency means the concentration at half of the fitted maximal effect)
Outline: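 16 h compound exposure (37 C) of p53 response element–bla cells, preceded by 5 h recovery at 37 C/5% CO2; read-out via LiveBLAzer B/G FRET substrate, 2 h RT, fluorescence intensity.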

[16] = target: 5-hydroxytryptamine receptor 2A (Homo sapiens) (UniProt P28223); assay: 5-hydroxytryptamine receptor 2A (HTR2A) small molecule antagonists, cell-based qHTS assay (AID 1963586); further: nearly all actives have a fitted effect of over 45% in size; further: potency means the concentration at half of the fitted maximal effect
Outline: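 CHO cells stably expressing human HTR2A were plated for 18 h at 37 C, then loaded with calcium dye for 1 h. Compounds were preincubated 5 min at room temperature before DOI (4 nM solution) was added. Kinetic fluorescence was read for 3 min.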

[17] = cAMP Responsive Elements (CRE) small molecule agonists, cell-based qHTS assay (AID 1963590)
Outline: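 HEK 293T cells stably bearing CRE-bla were plated at 2,000 cells per well and rested 18 h. Compounds, positive controls or DMSO were added for 3 h at 37 C. LiveBLAzer B/G substrate was then loaded for 2 h at room temperature.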

[18] = cAMP Responsive Elements (CRE) small molecule antagonists, cell-based qHTS assay (AID 1963591; active means well fitted inhibition curve with a large enough effect in the signal ratio in the repeat runs, not every such curve was filed as active; the % refers to the signal ratio; further: potency means the concentration at half of the fitted maximal effect)
Outline: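 First, CRE-bla HEK293T cells settled 18 h at 37 C. Next, compound and 0.25 uM final NKH477 were applied for 3 h. Last, LiveBLAzer B/G substrate was loaded for 2 h at room temperature.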

[19] = target: Beta-2 adrenergic receptor (Homo sapiens) (UniProt P07550); assay: Adrenergic beta2 receptor (ADRB2) small molecule antagonists, cell-based qHTS assay (AID 1963592); further: nearly all actives have a fitted effect of over 50% in size; further: potency means the concentration at half of the fitted maximal effect
Chain of Beta-2 adrenergic receptor (Homo sapiens) (P07550 whole entry, looked up): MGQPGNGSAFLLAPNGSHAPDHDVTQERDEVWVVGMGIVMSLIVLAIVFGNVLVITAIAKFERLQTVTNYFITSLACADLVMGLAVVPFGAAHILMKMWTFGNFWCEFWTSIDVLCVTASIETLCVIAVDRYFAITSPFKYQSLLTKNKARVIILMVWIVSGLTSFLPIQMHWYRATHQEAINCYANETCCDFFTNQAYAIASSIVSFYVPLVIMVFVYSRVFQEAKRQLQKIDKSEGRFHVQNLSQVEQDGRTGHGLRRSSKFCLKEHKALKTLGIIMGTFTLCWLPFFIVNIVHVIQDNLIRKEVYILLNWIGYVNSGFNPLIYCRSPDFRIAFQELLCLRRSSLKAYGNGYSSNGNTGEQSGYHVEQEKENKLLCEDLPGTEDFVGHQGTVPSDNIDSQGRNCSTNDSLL
Outline: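 Assay format: CHO-ADRB2 cells, 18-20hr seeding at 37C/5% CO2, then compound plus 1nM isoproterenol agonist mix for 0.5hr RT. Homogeneous time-resolved fluorescence cAMP detection after 1hr, expressed as 665/615 nm ratio.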

[20] = target: Beta-2 adrenergic receptor (Homo sapiens) (UniProt P07550); assay: Adrenergic beta2 receptor (ADRB2) small molecule agonists, cell-based qHTS assay (AID 1963593);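 further: CHO cells stably overexpressing human ADRB2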
Outline: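 CHO cells stably over-expressing ADRB2 were plated overnight at 37C, then dosed with compounds plus a stimulation mix containing 100uM IBMX and 25uM Ro-20-1724 for 0.5hr at room temperature. cAMP was measured by HTRF competition, 1hr.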

Measured: Potency

N#Cc1c(-c2ccc(Cl)cc2)[nH]c(C(F)(F)F)c1Br
active: [1] 9.69 µM | [4] 2.45 µM | [10] 16.8 µM
not listed: [14] | [15] | [16] | [17] | [18] | [19] | [20]
inactive: all other assays above

C=C(Cl)CSC(=S)N(CC)CC
active: [1] 66.8 µM
not listed: [6] | [20]
inactive: all other assays above

Cc1cc(C)c(C(=O)P(=O)(c2ccccc2)c2ccccc2)c(C)c1
inactive: [1] | [2] | [3] | [4] | [5] | [6] | [14] | [10] | [11] | [13]
active: [16] 10.6 µM | [9] 24.5 µM

CCO/N=C(\CC)C1=C(O)CC(c2c(C)cc(C)cc2C)CC1=O (centres undefined)
inactive: [1] | [2] | [3] | [4] | [5] | [6] | [14] | [16] | [9] | [11]

CC(CC(C(N)=O)(c1ccccc1)c1ccccc1)N(C)C (centres undefined)
active: [10] 0.0082 µM
not listed: [7] | [8]
inactive: all other assays above

CC(C)(C)C(O)/C(=C\c1ccc(Cl)cc1Cl)n1cncn1 (centres undefined)
not listed: [7] | [9] | [11] | [12] | [13] | [17] | [18] | [20]
inactive: all other assays above

COC(N)=O
not listed: [6] | [8] | [11] | [13] | [15] | [17] | [18] | [20]
inactive: all other assays above

Clc1ccc(Oc2ccccc2)cc1
not listed: [14] | [16] | [20]
inactive: all other assays above

ClC(Cl)=C(c1ccc(Cl)cc1)c1ccccc1Cl
not listed: [13] | [14] | [15] | [16] | [17] | [20]
inactive: all other assays above

Cc1cc(SCc2sc(-c3ccc(C(F)(F)F)c(F)c3)nc2C)ccc1OCC(=O)O
inactive: [2] | [3] | [4] | [5] | [6] | [7] | [8] | [11] | [19] | [13]
active: [1] 61.1 µM | [16] 42.1 µM

CC(C)[C@H](C(=O)O[C@H](C#N)c1cccc(Oc2ccccc2)c1)c1ccc(Cl)cc1
not listed: [6] | [15] | [17] | [18]
inactive: all other assays above

CC(=O)/C=C/c1ccc2c(c1)OCO2
active: [1] 61.4 µM | [15] 41 µM
inactive: [2] | [3] | [4] | [5] | [7] | [8] | [9] | [10] | [11] | [12]

CCc1ccc(C2CCNCC2)cc1
active: [16] 18.3 µM | [9] 8.49 µM
not listed: [8] | [10] | [13] | [14] | [18] | [20]
inactive: all other assays above

COc1ccccc1N1CCNCC1
active: [16] 0.729 µM | [19] 13.3 µM
not listed: [7] | [9] | [12] | [17] | [20]
inactive: all other assays above

C[C@@H]1O[C@@H](O[C@@H]2C=C3CC[C@@H]4[C@H](CC[C@]5(C)[C@@H](c6ccc(=O)oc6)CC[C@]45O)[C@@]3(C)CC2)[C@H](O)[C@H](O)[C@H]1O
active: [1] 0.0106 µM
inactive: [2] | [3] | [4] | [5] | [6] | [7] | [19] | [20] | [12] | [13]

CN(C)C(=O)Nc1cccc(OC(=O)NC(C)(C)C)c1
not listed: [6] | [14] | [15] | [17] | [20]
inactive: all other assays above

CC(C)C1CCC(Cc2ccc(Cl)cc2)C1(O)Cn1cncn1 (centres undefined)
inactive: [1] | [2] | [3] | [4] | [5] | [6] | [15] | [11] | [12]
active: [16] 37.1 µM | [19] 30.3 µM

CC(=O)OC1(c2ccccc2)CCN(CCc2ccccc2)CC1
active: [16] 9.65 µM
not listed: [7] | [15] | [17] | [18] | [20]
inactive: all other assays above

Nc1ccc(Cl)cc1C(=O)c1ccccc1F
not listed: [7] | [8] | [15] | [16] | [18]
inactive: all other assays above

c1ccc2c(c1)OCC(C1=NCCN1)O2 (centres undefined)
active: [1] 23.7 µM
not listed: [6] | [8] | [13] | [20]
inactive: all other assays above

CCC(C)(c1ccc(O)cc1)c1ccc(O)cc1
not listed: [5] | [15]
inactive: all other assays above

CC(Cc1ccc(C(C)(C)C)cc1)CN1C[C@@H](C)O[C@@H](C)C1 (some centres undefined)
active: [1] 61.1 µM | [10] 37.5 µM
not listed: [6] | [13] | [14] | [15] | [16] | [20]
inactive: all other assays above

COC(=O)N(OC)c1ccccc1COc1ccn(-c2ccc(Cl)cc2)n1
active: [18] 61.1 µM
not listed: [5] | [10] | [15]
inactive: all other assays above

C=CCOC(=O)c1ccccc1N
active: [1] 6.15 µM
not listed: [5] | [6] | [15] | [18] | [20]
inactive: all other assays above

CC1COC(Cn2cncn2)(c2ccc(Oc3ccc(Cl)cc3)cc2Cl)O1 (centres undefined)
not listed: [5] | [8] | [10] | [15] | [17] | [18] | [20]
inactive: all other assays above

CC(C)(O)c1cnn2c(-c3ccc(F)c(-c4c(F)cccc4C#N)c3)cnc2n1
active: [2] 38.9 µM | [9] 54.9 µM
not listed: [5] | [6] | [12] | [15] | [17] | [18]
inactive: all other assays above
